PPC-1+TRAIL kill – PPC-1 cancer cell killing with TRAIL present | cell killing (% activity), % at 4 µM or 5 µM | PPC-1 cells + TRAIL, ATPLite viability luminescence | AID 1443 | hit rate 0.41% among 220,000;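 active means cell killing above 50% in the first pass at 4 µM, then a duplicate retest at 5 µM averaging 50% or more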;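 further: plate controls were cells with TRAIL plus DMSO for no effect and medium-only wells lacking cells for full effect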
STAT3 blocker – STAT3 signaling inhibition. AID 862. hit rate 0.89% among 190,000. inhibition, % at 5.5 µM. U3A cells, IL-6 STAT3-luciferase reporter, luminescence; host cell line lacks STAT1;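 active means inhibition above the mean inhibition across all screened compounds plus 3 SD, cut at about 44% in these data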;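 further: 0% = DMSO only wells and 100% = 100 µM nifuroxazide control wells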
STAT1 inh – STAT1 signaling inhibition; inhibition, % at 5.5 µM; NIH 3T3 STAT1-luciferase reporter, IFN-gamma, luminescence; hit rate 0.35% among 200,000; AID 920;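 active means inhibition above a set limit, the mean inhibition across all tested compounds plus 3 SD, cut at about 34% in these data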;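 further: 0% = IFN-gamma with DMSO and 100% = IFN-gamma with 300 µM nifuroxazide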
Platelet DG rel – platelet dense granule release activity | AID 1663 | human platelet-rich plasma, SFLLRN dense granule ATP release, luminescence | hit rate 0.22% among 300,000 | inhibition, %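 (compounds screened at 7.5 µM in platelet-rich plasma)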;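 active means mean replicate score, as percent of positive control, at or above 50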
TRAIL sens C8 – sensitizes caspase-8 expressing cells to TRAIL | NB7+C8 cells + TRAIL, ATPlite viability luminescence | inhibition (viability loss, TRAIL sensitization), % at 10 µM | hit rate 1% among 360,000 | AID 624354;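 active means compounds causing at least 50% loss of cell viability in the single-dose screen, relative to plate controls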
PPC-1 tox – PPC-1 cell cytotoxicity; shares compounds with PPC-1+TRAIL kill; PPC-1 viability, ATPlite luminescence, overnight; cytotoxicity, % at 5 µM; hit rate 50% among 1,200;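 active means reconfirmed compounds whose average cytotoxicity reaches 50% or more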;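 further: 0% = DMSO-treated cells and 100% = wells holding medium but no cells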
Numbers without * were called inactive; / = not tested or not shown. An excerpt weighted towards active compounds, which were near 1.6% of everything screened.

SMILES	PPC-1+TRAIL kill	STAT3 blocker	STAT1 inh	Platelet DG rel	TRAIL sens C8	PPC-1 tox
CCc1ccc(-c2cc(C(=O)Nn3cnnc3)c3ccccc3n2)cc1	97.0*	82.5*	64.1*	44.9	93.4*	97.0*
CCOc1ccc(-c2nc3ccccc3c(=O)o2)cc1	54.4*	4.9	-22.5	12.3	68.0*	56.4*
O=C(O)c1ccc(N2C(=O)CC(SC(=Nc3ccccc3)Nc3ccccc3)C2=O)cc1 (centres undefined)	26.6	1.3	0.7	10.6	-2.4	/
Cc1cccc(C)c1NC(=O)CNC(=O)c1cn(-c2ccccc2)nc1-c1ccccc1	/	/	/	0.6	7.8	/
COC(=O)C1=C(C)N(CC(C)C)C(=O)C1	12.9	0.2	1.5	-4.3	1.1	12.6
Cc1cc(=O)n2cc(-c3ccccc3)nc2[nH]1	25.7	7.6	-23.7	-1.4	27.1	/
Cc1cccnc1NC(=O)CNC(=O)c1cccs1	/	/	/	2.2	2.0	/
Cn1c(=NC(=O)c2ccco2)sc2ccccc21	50.4*	-10.5	-19.5	4.8	58.8*	53.3*
Cc1cccc(NC(=O)COc2ccc3c(c2)CCC3)n1	/	/	/	/	6.0	/
O=C(Nc1ccccc1Cl)c1cc(C2CCCCN2C(=O)c2cccs2)on1 (centres undefined)	/	/	/	/	1.8	/
Cc1cc(N)c2cc(NC(=O)/C=C/c3ccccc3Cl)ccc2n1	97.5*	/	/	-0.1	95.0*	96.8*
Fc1cccc(Cc2c(-c3ccco3)nc3c4ccccc4ccn23)c1	/	/	/	/	19.1	/
CC1=CC(=O)C=C(C)C1=NOS(=O)(=O)c1ccccc1	2.2	-2.4	9.3	4.1	17.4	/
CC(=O)Nc1nc(-c2ccc([N+](=O)[O-])cc2)cs1	16.5	27.7	-14.5	1.4	1.6	/
Nc1c(C(=O)NCCN2CCOCC2)c2nc3ccccc3nc2n1CCc1ccccc1F	-7.2	27.6	1.7	-17.4	15.7	16.9
CC1(C(=O)NS(=O)(=O)c2cccc(OC(F)F)c2)CCN1C(=O)C1CCCCC1 (centres undefined)	/	/	/	/	-13.1	/
O=S(=O)(NCCSc1ccccc1)c1ccc(F)cc1	-1.5	3.7	0.8	-0.8	-4.6	-3.2
N/C(=N\OC(=O)c1cc(Cl)ccc1Cl)c1ccccn1	54.9*	36.2	-17.3	7.5	62.7*	58.1*
COc1ccc2nc(Cl)c(/C=N/Nc3ccccn3)cc2c1	66.5*	7.2	2.0	-2.2	66.8*	65.4*
O=C(NCCNCCO)c1c(O)c2cccc3c2n(c1=O)CCC3	11.7	-0.3	-3.0	6.8	10.6	9.8
O=C(NCc1ccccn1)c1cc(-c2ccc(-c3ccccc3)cc2)nc2ccccc12	61.5*	-15.9	-63.1	0.5	82.2*	60.9*
CSc1ccc(/C=C/C(=O)c2ccc(NC(=O)C(C)C)cc2)cc1	15.5	13.7	0.3	1.8	-21.0	/
COCCNC(=O)c1noc2c1CCc1cc(OC)ccc1-2	17.5	1.3	-28.4	-16.6	18.9	/
O=C(CC(=O)c1cccs1)c1ccncc1	/	/	/	/	4.3	/
COc1ccc(OC)c(NC(=O)C2(C)CCN2C(=O)C(C)(C)c2ccccc2)c1 (centres undefined)	/	/	/	/	-11.0	/
SMILES	PPC-1+TRAIL kill	STAT3 blocker	STAT1 inh	Platelet DG rel	TRAIL sens C8	PPC-1 tox
N#CCc1c(C#N)c(N)nc(N2CCN(Cc3ccc4c(c3)OCO4)CC2)c1C#N	-8.4	14.7	13.4	-4.0	-11.6	-0.7
COCCN1C[C@@H](CO)O[C@@H](n2cnc3c(NCc4ccco4)ncnc32)C1	/	/	/	/	8.6	/
CC(C)C[C@H]1CN(CCCC[C@@H]2CNC(=O)C(=O)N2CC2CCCCC2)C(=O)C(=O)N1CCc1ccc(O)cc1	/	/	/	/	-7.6	/
CC(=O)N/N=c1\sc2ccccc2n1C	22.7	6.4	-13.7	-3.1	-0.1	/
O=C(O)/C=C/C(=O)Nc1ccccc1C(=O)OCC(=O)c1ccc2c(c1)OCCO2	78.3*	13.9	-3.0	/	52.8*	78.9*
O=C(c1ncc[nH]1)c1ccccc1C(=O)N1CCOCC1	6.2	7.6	0.7	-7.7	-14.6	5.3
Cc1cccc(CS(=O)(=O)c2ncc(Cl)c(C(=O)Nc3c(C)cccc3C)n2)c1	/	/	/	3.7	29.3	/
Cn1c(-c2ccccc2)cnc1SCC(=O)NCc1ccco1	3.2	0.8	1.5	-1.0	8.3	-6.1
CCCNC(=O)C1(C)CCN(Cc2ccc3ccccc3c2Br)C1 (centres undefined)	/	/	/	/	13.0	/
COc1ccc2[nH]c3nc(SC(C)C)nnc3c2c1	57.9*	22.4	16.2	-2.8	63.4*	55.8*
